Among the test systems are MDA-MB-435 melanoma; SW-620 colon; MCF7 breast; HCT-116 colon; HCC-2998 colon; KM12 colon; BT-549 breast.
What all share (assay): NCI-60 one-dose screen, 48 h (100 = growth as untreated, 0 = no growth, -100 = all killed)
What all share (settings): 10 µM unless noted

Structures are written as SMILES. About 83,000 compounds went through this panel and 20% of them were active in at least one assay; those are over-represented in the sample as a whole.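 Assay: single dose, 48 h. Readout: percent growth (0 = no net growth; negative = cell death). Active: <10.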 Activity calls are given as the source filed them.

As to `Nc1nc(Nc2ccccc2)c2ncn(Cc3ccc4c(c3)OCO4)c2n1`, the growth in the assay with MDA-MB-435 melanoma is -23.4% (active); with SW-620 colon, 23.1% (inactive); in the assay on MCF7 breast, 21.3% (inactive); in the assay on HCT-116 colon, 35.2% (inactive); in the assay with HCC-2998 colon, 71% (inactive); in the assay on KM12 colon, 26.2% (inactive).

In the case of `Cc1ccc2c(c1)C(C)Cc1c(Cl)ncnc1N2C` (stereo not drawn), the growth with MDA-MB-435 melanoma was 6.38% (active); in the assay on SW-620 colon it was 16.6% (inactive); in the assay on MCF7 breast, 13.5% (inactive); in the assay on HCT-116 colon, 12.9% (inactive); with HCC-2998 colon, 20.5% (inactive); in the assay with KM12 colon it was 9.89% (active).

On to `COc1cc(-c2nc(SCCC(C)C)nc(Nc3ccc(S(N)(=O)=O)cc3)c2C#N)cc(OC)c1OC`, for which the growth in the assay on BT-549 breast is 27.6% (inactive); in the assay on MDA-MB-435 melanoma, 22.2% (inactive); in the assay with SW-620 colon, 36.3% (inactive); with MCF7 breast it was 16.9% (inactive); in the assay with HCT-116 colon it was 3.77% (active); in the assay on HCC-2998 colon it was 35.2% (inactive). For the same compound, the growth in the assay on KM12 colon was 19.9% (inactive).

As to `COc1ccc2c3ccnc(C(F)(F)F)c3n(CCCCN)c2c1`, the growth with BT-549 breast was 52.4% (inactive); in the assay on MDA-MB-435 melanoma, 45.9% (inactive); with SW-620 colon, 38.5% (inactive); in the assay with HCT-116 colon, 16.5% (inactive); in the assay on HCC-2998 colon, 95.7% (inactive); with KM12 colon, 54.8% (inactive).

Consider `CC(C)c1ccc(C(=O)Nc2nc3ccc(O)cc3s2)cc1`, for which the growth in the assay with BT-549 breast was 55.5% (inactive); with MDA-MB-435 melanoma it was 22% (inactive); with SW-620 colon it was 16% (inactive); in the assay on MCF7 breast it was 9.03% (active); in the assay with HCT-116 colon it was 39.6% (inactive); with HCC-2998 colon, -8.31% (active). Also, in the assay on KM12 colon, the growth was 15.7% (inactive).

In the case of `O=S(=O)(NCCNc1nccc(-c2c(-c3cccc(F)c3)nc3occn23)n1)c1ccc(C(F)(F)F)cc1`, the growth was 106% (inactive) in the assay with BT-549 breast; 76.3% (inactive) in the assay with MDA-MB-435 melanoma; 101% (inactive) in the assay on SW-620 colon; 76.5% (inactive) in the assay on HCT-116 colon; 125% (inactive) in the assay with HCC-2998 colon; 92% (inactive) with KM12 colon.

For the compound `O=C1/C(=C\c2cn(CC(O)CN3CCCCC3)c3ccccc23)c2ccccc2N1c1c(Cl)cccc1Cl` (stereo not drawn), the growth is -86.1% (active) with BT-549 breast; -93.3% (active) in the assay on MDA-MB-435 melanoma; -91.8% (active) in the assay on SW-620 colon; -77.5% (active) in the assay on MCF7 breast; -78.6% (active) in the assay on HCT-116 colon; -82.4% (active) in the assay on HCC-2998 colon. The growth with KM12 colon is -95.3% (active).

For the compound `CC[C@]12C=CCN3CC[C@@]4(c5ccc(OC)cc5N(C)[C@H]4[C@@](O)(C(=O)OC)[C@@H]1OC(=O)CCC(=O)N[C@H](Cc1c[nH]c4ccccc14)C(=O)OC)[C@@H]32`, the growth in the assay on BT-549 breast was -16.5% [100 µM] (active); in the assay on MDA-MB-435 melanoma, -60.6% [100 µM] (active); with MCF7 breast, -43.3% [100 µM] (active); in the assay on HCT-116 colon it was 3.55% [100 µM] (active); with HCC-2998 colon, -43.3% [100 µM] (active); in the assay with KM12 colon it was -35.1% [100 µM] (active).

As to `Cn1cc(-c2noc(-c3cn(C)c4ncc(Br)cc34)n2)c2cc(Cl)ccc21`, the growth in the assay on MDA-MB-435 melanoma is 68.3% (inactive); with MCF7 breast, 65.9% (inactive); with HCT-116 colon, 35.2% (inactive); in the assay on HCC-2998 colon, 93.9% (inactive); in the assay on KM12 colon, 75.7% (inactive).

Turning to `CCOc1cccc2c(NC(C)CCCN(CC)CC)c(C)cnc12` (stereo not drawn), the growth in the assay on BT-549 breast was 99.8% (inactive); with MDA-MB-435 melanoma, 101% (inactive); in the assay on SW-620 colon it was 96.6% (inactive); in the assay on MCF7 breast it was 97.7% (inactive); with HCT-116 colon, 93.4% (inactive); in the assay with HCC-2998 colon, 115% (inactive). Besides, in the assay with KM12 colon, the growth was 99.1% (inactive).

The record behind these values is PubChem BioAssay (NCI).
